Most compounds without a hit are left out; they make up all but 3.5% or so of the library.
Mtb betalactam: beta-lactam sensitization of Mtb H37Rv; M. tuberculosis H37Rv growth with meropenem, percent inhibition; inhibition, % at 25 µM; hit rate 0.27% among 330,000; call rule not given here;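 further: growth measured after seven days incubation then overnight dye step; 0% = bacteria only wells and 100% = bacteria with antibiotic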
FBA Mtb inh: Mtb fructose-bisphosphate aldolase inhibition | hit rate 2.3% among 360,000 | purified M. tuberculosis FBA, fluorescence read-out | P9WQA3 | inhibition, % at 1 µM; in the data active means inhibition above about 27%;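 further: 0% = vehicle and 100% = reference inhibitor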
Mtb UGM inh: inhibitors of M. tuberculosis UDP-galactopyranose mutase; inhibition, % at 10 µM; AID 504406; purified UGM, fluorescence polarization probe displacement; P9WIQ1; hit rate 0.06% among 320,000; in the data active means inhibition above about 10%, passing the limit was not always enough
Target sequence (P9WIQ1 whole entry, looked up): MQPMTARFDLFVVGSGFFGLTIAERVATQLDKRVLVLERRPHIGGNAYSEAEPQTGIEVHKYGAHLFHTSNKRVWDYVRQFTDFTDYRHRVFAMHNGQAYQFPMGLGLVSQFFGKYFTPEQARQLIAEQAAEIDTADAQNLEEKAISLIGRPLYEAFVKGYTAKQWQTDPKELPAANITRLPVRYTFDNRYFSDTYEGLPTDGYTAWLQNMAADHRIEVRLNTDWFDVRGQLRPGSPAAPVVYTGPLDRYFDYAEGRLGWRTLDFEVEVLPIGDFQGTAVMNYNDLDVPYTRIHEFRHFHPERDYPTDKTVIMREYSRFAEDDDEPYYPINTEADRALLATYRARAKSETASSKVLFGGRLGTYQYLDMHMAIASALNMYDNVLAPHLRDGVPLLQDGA
GDH-TPI counter: GDH-TPI coupled enzyme inhibition counter-screen; GDH-TPI coupled enzyme counterscreen, NADH absorbance; inhibition, % at 4.8 µM; hit rate 1.2% among 360,000; AID 588335; in the data active means inhibition above about 30%;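 further: 0% = DMSO wells and 100% = wells lacking the enzyme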
Rv3671c protease: inhibitors of M. tuberculosis serine protease Rv3671c; hit rate 0.048% among 320,000; inhibition, % at 5.96 µM; P9WHR9; in the data active means inhibition above about 38%;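 further: extracellular domain of Rv3671c used as enzyme; 0% = enzyme with DMSO and 100% = no enzyme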
An asterisk follows results filed as active; ? = inconclusive; . = no result shown; + = active, no number.

SMILES	Mtb betalactam	FBA Mtb inh	Mtb UGM inh	GDH-TPI counter	Rv3671c protease
Cc1c(C)c2c(OCC(=O)N[C@@H](Cc3ccccc3)C(=O)O)cc3c(c2oc1=O)CCC(C)(C)O3	-1.2	+	-0.4	38.2*	-4.2
Cc1c(-c2c(C#N)c(N)nc3c2CCCCCC3)cnn1C	-14.7	+	-2.0	14.9	1.6
COCCCn1c(=O)/c(=C\c2ccccc2OC(C)C)s/c1=C(/C#N)C(=O)Nc1ccc(C(=O)O)cc1	.	-1.9	15.1*	18.5	-18.0
CC1(C)CC(=O)C=C(c2ccc3[nH]ccc3c2)C1	14.9	-2.3	-2.0	33.9*	4.5
Cc1ccc(-c2[nH]c(-c3ccc(C(=O)O)cc3)nc2-c2ccccc2)cc1	4.3	+	4.2	17.0	11.1
COc1ccc(C(=O)NCC(=O)N/N=C/c2cn[nH]c2-c2ccccc2)cc1	0.8	-3.1	-5.2	11.7	0.7
Cc1ccc(NC(=O)CN(C)C(=O)c2ccccc2Sc2ccccc2C#N)cc1	-3.2	-0.8	0.2	1.4	-4.8
CC(=O)Nc1ccc2nc(NC(=O)c3cccs3)sc2c1	85.3	-2.2	0.2	53.1*	-24.0
COc1ccc(S(=O)(=O)Nc2ccccc2C(=O)N2CCCCC2)cc1C	-5.3	1.5	-0.1	1.4	11.9
COc1cc(-c2cc(-c3ccc(N)cc3)[nH]c(=O)c2C#N)cc(OC)c1OC	6.6	2.8	-1.0	22.8	-1.4
Cc1noc(/C=C/N(C)C)c1S(=O)(=O)N1CCN(c2ccc(F)cc2)CC1	3.5	-2.5	-1.5	34.0*	-2.8
O=C(c1cc(C(=O)N2CCOCC2)c2nc3ccccc3n2c1)c1cc(Cl)cc(Cl)c1O	55.1	-2.5	-1.4	27.3	1.4
Cc1cc(=O)oc2cc(OC(C(=O)O)c3ccccc3)ccc12 (configuration not stated)	-1.1	17.1	-1.0	24.1	6.4
Cc1ccc(C)c(N2CCN(C(=O)c3csc4ccccc34)CC2)c1	-0.8	2.4	-2.3	-3.3	-17.3
Cc1cccc(-[n+]2c(C)cc(C)c3c(=O)[nH]c(=O)[nH]c32)c1	-6.7	+	.	33.3*	6.0
COC(=O)c1c(C(=O)OC)c(C)n(Cc2ccco2)c1C	.	-1.3	3.6	3.7	-5.7
COc1ccc2c3c([nH]c2c1)C(C)=NCC3	1.2	18.8	-2.0	22.3	-4.5
COc1cc(/C=N/NC(=O)C(=O)/C=C2\NC3(CCCC3)Cc3ccccc32)ccc1O	-1.3	-7.6	2.5	12.2	5.9
O=C(/C=C/[C@H]1O[C@@H](n2ccc(=O)[nH]c2=O)[C@H](O)[C@@H]1O)NCCc1c[nH]c2ccccc12	.	2.3	.	.	.
CCCCS(=O)(=O)N1CCN(S(=O)(=O)c2ccc(Cl)s2)CC1	4.0	3.8	-0.5	9.7	0.3
Cc1nn(CCOc2cccc(Cl)c2)c(C)c1[N+](=O)[O-]	6.0	4.9	1.6	-8.1	-2.9
COCCNC(=O)c1cc2c3ccccc3n(C)c2s1	7.1	2.7	-1.9	46.8*	1.6
COc1cc(/C=N/Nc2ccc(C(=O)O)cc2)cc(OC)c1OC	0.8	-1.2	-0.6	41.2*	-2.7
O=C(CSc1c2c(nc3cc(Cl)ccc13)CCCC2)NCCN1CCOCC1	-1.4	0.5	-1.1	3.4	-3.7
Nc1c(S(=O)(=O)c2cccs2)c2nc3ccccc3nc2n1CC1CCCO1 (configuration not stated)	?	170.0*	2.5	22.9	-2.1
SMILES	Mtb betalactam	FBA Mtb inh	Mtb UGM inh	GDH-TPI counter	Rv3671c protease
CSCC[C@H](NC(=O)CCn1nnc2ccccc2c1=O)C(=O)O	-6.4	-7.6	2.0	-1.7	0.3
CCOc1ccc(C(=O)N/N=C/c2ccc(-c3ccc(S(=O)(=O)Nc4ncccn4)cc3)o2)cc1	99.9	25.7	2.9	35.3*	-0.2
Cc1cccn2c(=O)c3cc(C(=O)NC4CCCC4)c(=N)n(C4CCCC4)c3nc12	13.4	+	3.4	2.3	-3.5
CCOC(=O)c1sc(=S)n(CC)c1NC(=O)C1CC1	-1.9	1.9	1.7	35.1*	3.1
N/C(=N\N=C\c1ccc(O)cc1O)N[N+](=O)[O-]	-8.2	1.0	1.1	36.1*	4.9
COc1ccccc1OCC(=O)Nc1cc(C(F)(F)F)ccc1-n1cncn1	-3.7	-2.1	2.0	1.0	2.4
CCOC(=O)CCc1c(C)c2ccc(OCc3nn[nH]n3)cc2oc1=O	1.6	+	-0.9	-1.5	-0.8
